Structures can show the parent of a compound that is named as a salt.
What was measured:
Settings in all cases: compound concentration in added solution (µM; 5 µl added to 20 µl cells): 10; 18 h
A431 [1] = assay: LBPA endosome anti-LBPA integrated intensity (sum per cell), Z-score; higher = more LBPA staining
Method in brief: (§1)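 HeLa MZ or A431 cells (3,500/well in 20 µl) were seeded onto 5 µl of 10 µM compound solution in duplicate 384-well imaging plates, incubated 18 h, then fixed in 4% PFA. Cells were stained with 6C4 anti-LBPA antibody, filipin, propidium iodide and CellTracker green, and four 20× images were taken per well. MetaXpress segmentation gave per-cell integrated LBPA or filipin intensity, either whole-cell or within LBPA endosomes. Values are Z-scores normalised in AcuityXpress.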

HeLa MZ [2] = assay: as above
Method in brief: as §1

A431 [3] = assay: whole-cell filipin (free cholesterol) integrated intensity, Z-score; higher = more cholesterol staining
Method in brief: as §1

HeLa MZ [4] = assay: as above
Method in brief: as §1

A431 [5] = assay: filipin (cholesterol) integrated intensity within LBPA endosomes, Z-score; higher = more cholesterol in LBPA endosomes
Method in brief: as §1

HeLa MZ [6] = assay: as above
Method in brief: as §1

SMILES	LBPA endosome anti-LBPA integrated intensity (z-score) (A431 [1])	LBPA endosome anti-LBPA integrated intensity (z-score) (HeLa MZ [2])	whole-cell filipin (z-score) (A431 [3])	whole-cell filipin (z-score) (HeLa MZ [4])	filipin (z-score) (A431 [5])	filipin (z-score) (HeLa MZ [6])
CN1CCCCC1CCN1c2ccccc2Sc2ccc([S+](C)[O-])cc21 (configuration not stated) [Mesoridazine besylate]	0.975	2.18	0.066	0.244	0.618	1.37
COCCCOc1ccnc(C[S+]([O-])c2nc3ccccc3[nH]2)c1C (configuration not stated) [Rabeprazole Sodium salt]	-0.587	-0.545	0.0453	1.99	-0.44	-0.189
CCC[C@H](N[C@@H](C)C(=O)N1[C@H](C(=O)O)C[C@@H]2CCCC[C@@H]21)C(=O)OCC [Perindopril]	-0.273	-0.885	0.0463	-0.4	-0.305	-0.603
CC1CS(=O)(=O)CCN1/N=C/c1ccc([N+](=O)[O-])o1 (configuration not stated) [Nifurtimox]	-0.541	-0.54	0.0023	-0.211	-0.444	-0.628
CCCCCCCCNC(C)C(O)c1ccc(SC(C)C)cc1 (configuration not stated) [Suloctidil]	2.96	-0.389	1.67	1.53	3.3	3.27
CNC1(C)C2CCC(C2)C1(C)C (configuration not stated) [Mecamylamine hydrochloride]	-0.608	-1.35	-0.41	-0.324	-0.495	-0.557
O=C1OC(CN2CCOCC2)CN1/N=C/c1ccc([N+](=O)[O-])o1 (configuration not stated) [Furaltadone hydrochloride]	-0.539	-0.499	-0.319	-0.322	-0.493	-0.666
Cn1c(=O)c2c(ncn2CC(=O)O)n(C)c1=O [Acefylline]	-0.332	0.383	-0.237	-0.0327	-0.446	-0.485
Cc1cc2cc3c(C)cc(=O)oc3c(C)c2o1 [Trioxsalen]	-0.317	0.147	-0.465	-0.318	-0.425	-0.476
CN(C)CCN(Cc1ccc(Cl)cc1)c1ccccn1 [Chloropyramine hydrochloride]	0.629	4.98	1.63	5.51	1.05	1.3
CC1(C)S[C@@H]2[C@H](NC(=O)[C@H](C(=O)O)c3ccsc3)C(=O)N2[C@H]1C(=O)O [Ticarcillin sodium]	-0.466	-0.401	-0.165	-0.157	-0.403	-0.501
CC(C)(C)NC[C@@H](O)COc1cccc2c1CCCC2=O [(+) -Levobunolol hydrochloride]	-0.326	1.33	-0.176	-0.0312	-0.353	0.0482

Reference: the supplement of paper PMC6607015
